In the library only some 1.1% were active in any assay of this set; here they are far more common.
OPRM1-OPRD1 ag = OPRM1-OPRD1 heterodimerization agonism; P35372+P41143; cells, luminescence; activation, % at 9.3 µM; 0.3% of 340,000 active;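 also: 0% = vehicle-treated cells and 100% = reference agonist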
HTR5A ag ctr = counter-screen for OPRM1-OPRD1 agonists: human HTR5A agonism | HTR5A agonist assay, luminescence, cell-based | activation, % at 9.3 µM | 0.61% of 340,000 active | AID 504692; in the data active = activation mostly above about 9.5%, no sharp cut-off; inactive = mostly below about 7.6%;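 also: 0% = cells with vehicle only and 100% = reference agonist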
Target sequence (P47898 whole entry, looked up): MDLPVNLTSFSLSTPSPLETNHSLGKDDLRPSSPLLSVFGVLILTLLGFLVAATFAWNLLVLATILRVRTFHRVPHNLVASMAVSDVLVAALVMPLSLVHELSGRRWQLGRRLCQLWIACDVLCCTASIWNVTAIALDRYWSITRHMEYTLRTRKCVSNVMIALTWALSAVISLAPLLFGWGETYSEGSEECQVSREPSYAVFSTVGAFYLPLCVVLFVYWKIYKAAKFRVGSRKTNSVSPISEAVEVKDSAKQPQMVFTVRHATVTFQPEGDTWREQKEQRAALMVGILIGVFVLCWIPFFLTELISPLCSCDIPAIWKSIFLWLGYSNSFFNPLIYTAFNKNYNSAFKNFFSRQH
OPRM1-OPRD1 inv = mu-delta opioid heterodimer inverse agonism; P35372+P41143; cell-based MOR-DOR heterodimer luminescence; inhibition, % at 9.3 µM; 0.21% of 340,000 active; AID 504357; in the data active = inhibition above about 22%, passing the limit was not always enough;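 also: 0% = cells with DMSO and 100% = wells without cells with DMSO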
HTR5A inv ctr = counter-screen for OPRM1-OPRD1 inverse agonists: human HTR5A inverse agonism; HTR5A cell line, luminescence; 0.083% of 340,000 active; inhibition, % at 9.3 µM; in the data active = inhibition mostly above about 23%, no sharp cut-off; inactive = mostly below about 18%;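 also: 0% = cells with DMSO and 100% = no-cell wells with DMSO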
MOR-DOR ag conf = confirmation of human OPRM1-OPRD1 heterodimerization agonists; shares compounds with OPRM1-OPRD1 ag; cells, MOR-DOR heterodimerization, luminescence complementation; activation, % at 9.3 µM; 45% of 830 active; AID 504904;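 also: 0% = vehicle-treated cells and 100% = reference agonist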
HTR5A ag counter = counter-screen for OPRM1-OPRD1 agonists: human HTR5A agonism | shares compounds with OPRM1-OPRD1 ag | HTR5A agonist counterscreen, cell luminescence | activation, % at 9.3 µM | 8% of 830 active; in the data active = activation above about 17%;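 also: 0% = vehicle-treated cells and 100% = reference agonist response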
Starred values were filed as active, the others as inactive. Rule as the data show it, unless noted: active = activation above about 18%; inactive = the rest.

Screening C[C@H]1[C@@H](c2ccccc2)O[C@@H](c2ccccc2Br)N1C returned OPRM1-OPRD1 ag 3, HTR5A ag ctr 3, OPRM1-OPRD1 inv -16 and HTR5A inv ctr -5.
For COc1ccc(CCn2c(O)c(C=NCCN3CCCCC3)c(=O)[nH]c2=O)cc1OC the results were OPRM1-OPRD1 ag 79*, HTR5A ag ctr 2, OPRM1-OPRD1 inv -398, HTR5A inv ctr -3, MOR-DOR ag conf 1 and HTR5A ag counter -1.
For CN(C)C(CNC(=O)Cc1c(Cl)cccc1Cl)c1ccccc1 (stereo not given) the results were OPRM1-OPRD1 ag 145*, HTR5A ag ctr 1, OPRM1-OPRD1 inv inactive, HTR5A inv ctr -3, MOR-DOR ag conf 1 and HTR5A ag counter 4.
`CC1OC(OC2C(O)CC(OC3C(O)CC(OC4CCC5(C)C(CCC6C5CCC5(C)C(C7=CC(=O)OC7)C(O)CC65O)C4)OC3C)OC2C)CC(O)C1O` (stereo not given) gave OPRM1-OPRD1 ag 62*, HTR5A ag ctr 19*, OPRM1-OPRD1 inv -320 and HTR5A inv ctr -76.
Screening CC(C)C12CN3CCN(CC(C3)/C1=N\O)C2 returned OPRM1-OPRD1 ag -2, HTR5A ag ctr 12*, OPRM1-OPRD1 inv 13 and HTR5A inv ctr -12.
`C=C(C)[C@H]1CN[C@H](C(=O)O)[C@H]1CC(=O)O` gave OPRM1-OPRD1 ag 0, HTR5A ag ctr 0, OPRM1-OPRD1 inv 1 and HTR5A inv ctr -21.
For O=C(c1cn(Cc2ccccc2)c2ccccc12)C1CC1 the results were OPRM1-OPRD1 ag 1, HTR5A ag ctr 11*, OPRM1-OPRD1 inv -6 and HTR5A inv ctr -28.
O=[N+]([O-])c1cccc2c([As](=O)(O)O)cccc12 was read as OPRM1-OPRD1 ag -2, HTR5A ag ctr 1, OPRM1-OPRD1 inv 9 and HTR5A inv ctr -2.
For CC(=O)OC1CC[C@@]2(C)C(=CC(=O)C3C4CCC(OC(C)=O)[C@@]4(C)CCC32)C1 (stereo not given in full) the results were OPRM1-OPRD1 ag -3, HTR5A ag ctr 0, OPRM1-OPRD1 inv 15 and HTR5A inv ctr -1.
CC(=O)c1ccc(OCC(=O)N2CCCC(N3CCN(c4ccccc4C)CC3)C2)cc1 (stereo not given) was read as OPRM1-OPRD1 ag -4, HTR5A ag ctr 1, OPRM1-OPRD1 inv 19 and HTR5A inv ctr -2.
Screening CCOC(=O)C1(CCc2ccccc2)CCN(Cc2ccc3c(c2)OCCO3)CC1 returned OPRM1-OPRD1 ag 25*, HTR5A ag ctr 6, OPRM1-OPRD1 inv -121, HTR5A inv ctr -13, MOR-DOR ag conf 1 and HTR5A ag counter 4.
`C#CC[N+]1(C)[C@@H]2CC(OC(=O)C(CO)c3ccccc3)C[C@H]1C(O)C2` (stereo not given in full) gave OPRM1-OPRD1 ag -5, HTR5A ag ctr -4, OPRM1-OPRD1 inv 22 and HTR5A inv ctr 15.
`CN(C)P(=O)(N(C)C)N1CC1` gave OPRM1-OPRD1 ag -3, HTR5A ag ctr 1, OPRM1-OPRD1 inv 16 and HTR5A inv ctr -6.
`CCOC(=O)C1(c2ccccc2)CCN(CCC(=O)Nc2cccc(Br)c2)CC1` gave OPRM1-OPRD1 ag 49*, HTR5A ag ctr 13, OPRM1-OPRD1 inv -313, HTR5A inv ctr 8, MOR-DOR ag conf 57* and HTR5A ag counter -1.
Screening Cn1cc[n+](C)c1P(=S)(c1ccccc1)c1ccccc1 returned OPRM1-OPRD1 ag 39*, HTR5A ag ctr -7, OPRM1-OPRD1 inv -218, HTR5A inv ctr 19, MOR-DOR ag conf 5 and HTR5A ag counter 15.
For COc1ccc(C(=O)OC2CC3CCC(C2)[N+]3(C)[O-])cc1OC (stereo not given) the results were OPRM1-OPRD1 ag -3, HTR5A ag ctr 1, OPRM1-OPRD1 inv 16 and HTR5A inv ctr -3.
COC1CCC(OC2CC(C3(C)CCC4(CC(O)C(C)C(C(C)/C=C(\C)C(=O)C(C)CC(C)C(=O)O)O4)O3)OC3(OC(C4OC(O)(CO)C(C)CC4C)CC3C)C2C)OC1C (stereo not given) was read as OPRM1-OPRD1 ag 19*, HTR5A ag ctr 8, OPRM1-OPRD1 inv -84 and HTR5A inv ctr -30.
For COC12CCC3(CC1C(C)(O)C(C)(C)C)[C@H]1Cc4ccc(OC5OC(C(=O)O)[C@@H](O)C(O)[C@H]5O)c5c4[C@@]3(CCN1CC1CC1)C2O5 (stereo not given in full) the results were OPRM1-OPRD1 ag 18*, HTR5A ag ctr 6, OPRM1-OPRD1 inv -73, HTR5A inv ctr -14, MOR-DOR ag conf 84* and HTR5A ag counter 3.
CCCCc1ccc(NC2=NCCCS2)cc1 was read as OPRM1-OPRD1 ag 1, HTR5A ag ctr -2, OPRM1-OPRD1 inv -6 and HTR5A inv ctr 5.
Screening COC12CCC3(CC1C(C)(O)C(C)(C)C)[C@H]1Cc4ccc(O)c5c4[C@@]3(CCN1CC1CC1)C2O5 (stereo not given in full) returned HTR5A ag ctr 4, HTR5A inv ctr -10 and HTR5A ag counter 53*.
`CC(CCN1CC1)=NNC(=O)Nc1cccc2ccccc12` gave OPRM1-OPRD1 ag -2, HTR5A ag ctr 0, OPRM1-OPRD1 inv 10 and HTR5A inv ctr 1.
`C[C@H]1O[C@@H](OC2CC[C@]3(C=O)[C@H]4CC[C@]5(C)[C@@H](C6=CC(=O)OC6)CC[C@]5(O)[C@@H]4CC[C@]3(O)C2)CC2OC(C)(C)OC21` (stereo not given in full) gave OPRM1-OPRD1 ag 73*, HTR5A ag ctr 33*, OPRM1-OPRD1 inv -420, HTR5A inv ctr -127, MOR-DOR ag conf -2 and HTR5A ag counter -2.
For CCOC(=O)C1(c2ccccc2)CCN(CCC(=O)Nc2ccc(F)cc2)CC1 the results were OPRM1-OPRD1 ag 131*, HTR5A ag ctr 1, OPRM1-OPRD1 inv -492, HTR5A inv ctr -13, MOR-DOR ag conf 153* and HTR5A ag counter 0.
`O=C(c1ccccc1)C(Cc1ccccc1)N1CCOCC1` (stereo not given) gave OPRM1-OPRD1 ag -1, HTR5A ag ctr -2, OPRM1-OPRD1 inv 7 and HTR5A inv ctr 6.
For COc1cccc2cc(-c3cc(=O)oc4ccc(OC(=O)N(C)C)cc34)oc12 the results were OPRM1-OPRD1 ag -1, HTR5A ag ctr -3, OPRM1-OPRD1 inv 4 and HTR5A inv ctr 14.
For CN1CC[C@]23c4c5ccc(OC6OC(C(=O)O)[C@@H](O)C(O)[C@H]6O)c4OC2C(O)C=CC3[C@H]1C5 (stereo not given in full) the results were OPRM1-OPRD1 ag 8, HTR5A ag ctr 4, OPRM1-OPRD1 inv -34 and HTR5A inv ctr -10.
For CC(=O)O[C@H]1CC[C@@]2(C)C(=CC(=O)C3C2CC[C@@]2(C)C3C[C@H](OC(C)=O)[C@@H]2OC(C)=O)C1 (stereo not given in full) the results were OPRM1-OPRD1 ag -1, HTR5A ag ctr 9.0*, OPRM1-OPRD1 inv 7 and HTR5A inv ctr -35.
For C[C@@H]1O[C@@H](O[C@H]2C[C@@H](O)[C@]3(CO)[C@@H]4C(CC[C@]3(O)C2)[C@@]2(O)CC[C@H](C3COC(=O)C3)[C@@]2(C)C[C@H]4O)[C@H](O)[C@H](O)[C@H]1O (stereo not given in full) the results were OPRM1-OPRD1 ag 73*, HTR5A ag ctr 23, OPRM1-OPRD1 inv -402, HTR5A inv ctr -68, MOR-DOR ag conf 3 and HTR5A ag counter 7.
